From PubChem BioAssay (NCI)
About 79,000 compounds went through this panel and 15% of them were active in at least one assay; those are over-represented in the sample as a whole. The source made the active and inactive calls. No stated cut-off is given here; in the data, active means growth inhibition above about 70%; inactive means the rest.

Columns and labels:
[1] = NCI Yeast Anticancer Drug Screen. Data for the rad50 strain (AID 155);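 further: 0% = growth of vehicle-only cultures of the same strain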; settings: S. cerevisiae rad50 strain growth inhibition; at 50.0 µM; active compounds read high
In short: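 Cells are treated with compound, grown, and their growth is then scored against vehicle-only cultures of the same repair-deficient yeast strain.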

[2] = NCI Yeast Anticancer Drug Screen. Data for the mec2-1 strain (AID 157); settings: S. cerevisiae mec2-1 strain, at 50.0 µM, active compounds read high
In short: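 Test agents were screened against the mec2-1 yeast strain, with defined DNA repair or cell cycle alteration. Growth was scored as inhibition against vehicle-only controls.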

[3] = NCI Yeast Anticancer Drug Screen. Data for the sgs1 mgt1 strain (AID 161);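 further: 0% = growth of cultures given vehicle only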; settings: S. cerevisiae sgs1 mgt1 strain, at 50.0 µM, active compounds read high
In short: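 Inhibition of yeast growth, normalised to vehicle-treated controls, is reported for a strain bearing genetic alterations in DNA damage repair.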

[4] = NCI Yeast Anticancer Drug Screen. Data for the cln2 rad14 strain (AID 165);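 further: 0% = growth equal to vehicle treated cultures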; settings: S. cerevisiae cln2 rad14 strain, at 50.0 µM, active compounds read high
In short: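 Growth of compound-exposed yeast (cln2 rad14 genotype) measured and expressed as inhibition relative to vehicle.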

[5] = NCI Yeast Anticancer Drug Screen. Data for the bub3 strain (AID 167); settings: S. cerevisiae bub3 mutant strain, at 50.0 µM, active compounds read high
In short: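 Part of a panel of yeast mutants defective in DNA damage repair or cell cycle regulation. Each strain is grown with compound, and inhibition is calculated relative to solvent-treated cultures.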

[6] = NCI Yeast Anticancer Drug Screen. Data for the mlh1 rad18 strain (AID 175); settings: S. cerevisiae mlh1 rad18 strain growth inhibition; at 50.0 µM; active compounds read high
In short: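 In this whole-cell yeast screen, a strain with altered DNA damage repair is challenged with compound, and its growth is measured against matched vehicle-treated controls.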

Measured: growth inhibition

Nc1cccc(/C=C/c2cccc([N+](=O)[O-])c2)c1
inactive: [1] 18.2% | [2] 37.5% | [3] 12.8% | [4] 4% | [5] 60.3% | [6] 30.2%

ClCc1c(Cl)c(Cl)c(CCl)c(Cl)c1Cl
inactive: [1] 2.75% | [2] -10.9% | [3] 3.1% | [4] 20.6% | [5] 12.6% | [6] -10.1%

C[S+](C)CC(=O)c1ccccc1O
inactive: [1] -2.55% | [2] -9.7% | [3] 2.2% | [4] -62.4% | [5] 3.4% | [6] -0.6%

CN1CCCc2cccc(NC(=O)C3CCCNC3=O)c21 (stereo not given)
inactive: [1] -15.3% | [2] 1.35% | [3] -2.3% | [4] -32.8% | [5] 6.55% | [6] 9.75%

COCCN(C)C(c1ccccc1)C(O)c1ccccc1 (stereo not given)
inactive: [1] 4.8% | [2] -12.9% | [3] 4.3% | [4] -37% | [5] 4.95% | [6] 4.1%

O=C(O)C(C(C(=O)O)P(=O)(O)O)P(=O)(O)O (stereo not given)
inactive: [1] -17.9% | [2] -30.8% | [3] -50.6% | [4] -38.8% | [5] -12.2% | [6] -62.3%

COc1ccc2ncc(C)c(CO)c2c1
inactive: [1] 3.25% | [2] -6.05% | [3] -1.65% | [4] -50.9% | [5] 0.75% | [6] -2.65%

Clc1ccc2ncccc2c1
inactive: [1] 29.8% | [2] 18% | [3] 7.7% | [4] -24.1% | [5] 7.95% | [6] 17%

O=C1CSc2nc3c(Cl)cc(Cl)cc3c(=O)n21
inactive: [1] 15.7% | [2] 24.6% | [3] 54.1% | [4] 8.2% | [5] 30.2% | [6] 46.1%

CC(F)(F)C(F)(F)C(=O)CC(=O)C(F)(F)F.CC(F)(F)C(F)(F)C(=O)CC(=O)C(F)(F)F.[Cu]
inactive: [1] -9.15% | [2] -20.4% | [3] -9.75% | [4] -72% | [5] 1.95% | [6] -43.6%

CCN(CC)CCN1C(=O)NC2(CCCCC2)C1=O
inactive: [1] 19.5% | [2] -0.8% | [3] 18.8% | [4] 16% | [5] 10.6% | [6] 20.8%

O=C(CC(O)(C(F)(F)Cl)C(F)(F)Cl)c1cccc([N+](=O)[O-])c1
inactive: [2] 62% | [5] 61%
active: [1] 77.5% | [3] 81.5% | [4] 72.5% | [6] 95.8%

CC(=O)N1C(=O)NC(=O)C1(C)C
inactive: [1] -7% | [2] -29.9% | [3] 6.65% | [4] -18.5% | [5] 1.5% | [6] -7.15%

CC1=CC(=O)OC(=O)/C1=C/c1ccc(N(C)C)cc1
inactive: [1] -11.2% | [2] 33.8% | [3] -7.65% | [4] 19.7% | [5] 23% | [6] -9.4%

OC1CCCC1c1ccccc1 (stereo not given)
inactive: [1] 6.4% | [2] -24.4% | [3] -11.9% | [4] -7.55% | [5] -3.7% | [6] 4.45%

N#Cc1cc2ccccc2n(Cc2ccccc2)c1=O
inactive: [1] -8.85% | [2] -9.9% | [3] -9.4% | [4] 7.85% | [5] 3.75% | [6] -9.55%

C/C(C=C(C#N)C#N)=C\c1ccccc1
inactive: [1] 25.3% | [2] 11.3% | [3] -5.7% | [4] 14.2% | [5] 36.9% | [6] 17.6%

O=C(O)c1cccc2c1-c1ccc(NC(=O)C(Cl)Cl)cc1C2=O
inactive: [1] 31% | [2] -1.65% | [3] -6.85% | [4] -5.7% | [5] 16.1% | [6] 12.1%

O=C(O)c1cccc(C2=CCCC2)c1
inactive: [1] 15.2% | [2] 6.1% | [3] 14.1% | [4] 10.3% | [5] -26.5% | [6] 15.7%

CC(=O)C1C(=O)C(=O)N(c2ccc(F)cc2)C1=O (stereo not given)
inactive: [1] -17.4% | [2] -15.5% | [3] -5.4% | [4] -6.95% | [5] -25.9% | [6] -27.3%

CCCCCCCCCCCCSC(=O)NCCC
inactive: [1] -3.75% | [2] -2.05% | [3] 1.6% | [4] 0.05% | [5] 3.45% | [6] 1.4%

CCCCNC(=S)N/N=C/c1ccc(OC)cc1
inactive: [1] -10.8% | [2] 1.55% | [3] -1.3% | [4] -41% | [5] -1.85% | [6] -6.45%

c1ccc(-c2cccc(-c3ccccc3)n2)cc1
inactive: [1] 20.5% | [2] 33.9% | [3] -1.4% | [4] -10.8% | [5] -24.3% | [6] 28.7%

C/C=C/C1N(C)CCCN1C
inactive: [1] -2% | [2] -7.55% | [3] -7.25% | [4] 18% | [5] -25.9% | [6] 8.55%

C(=C\CSc1ccccn1)/CSc1ccccn1
inactive: [1] 50% | [2] 6.4% | [3] 56.6% | [4] 18.6% | [5] 49.4% | [6] 25%

O=C(N/C(=C\c1cc(Cl)ccc1Cl)c1nc2ccccc2[nH]1)c1ccccc1
inactive: [1] 50.2% | [2] 8.65% | [3] 31.9% | [4] 25% | [5] 43.9% | [6] 42.3%

COC(=O)c1cc(C(C)O)nc2ccccc12 (stereo not given)
inactive: [1] 4.95% | [2] 3.95% | [3] 6.25% | [4] 0.65% | [5] 27% | [6] 6.35%

O=S(=O)(OC12CCCCC1CN1CCCCC1C2)c1ccc(Br)cc1 (stereo not given)
inactive: [1] 14.6% | [2] 9.5% | [3] -4.1% | [4] -3.1% | [5] 3.7% | [6] 12.8%

O=C1CN(CCN2CCCCC2)CC(=O)N2Cc3ccccc3CN12
inactive: [1] -10.1% | [2] 2.85% | [3] 12.1% | [4] -1.55% | [5] 7.8% | [6] 14.2%

COc1ccc(-c2cc(C(=O)N/N=C/c3ccc([N+](=O)[O-])cc3)c3ccc(C)cc3n2)cc1OC
inactive: [1] 43.6% | [2] 13.7% | [3] 39.1% | [4] 14.6% | [5] -1.05% | [6] 46.9%

CCOP(=O)(OCC)/C(C#N)=C\c1ccc(N(C)C)cc1
inactive: [1] 13.5% | [2] 6.3% | [3] 10.2% | [4] -13.7% | [5] 6.35% | [6] -0.65%

Cc1ccc(NC(=O)C(c2ccccc2)c2ccccc2)cc1
inactive: [1] 0.15% | [2] 19.4% | [3] 3.8% | [4] -2.55% | [5] 20.2% | [6] 6.75%

O=C1C=C2SCCN2C(=O)C1
inactive: [1] -5.9% | [2] -33.8% | [3] -9.15% | [4] -2.85% | [5] -5.85% | [6] 14.9%

CC(=O)C1=C(O)C(CSCc2ccccc2)NC1=O (stereo not given)
inactive: [1] 10.8% | [2] 0.65% | [3] 5.95% | [4] -2.9% | [5] 15.1% | [6] 15.2%

CC(C)=NOCCC#N
inactive: [1] 22.5% | [2] -0.05% | [3] -4.8% | [4] -16.6% | [5] 8.35% | [6] -14.3%

CCN(CC)CC(O)CO (stereo not given)
inactive: [1] -4.55% | [2] -16.6% | [3] -17.1% | [4] 5.9% | [5] 2% | [6] 1.35%

CCCCOB(OCCCC)OCCCC
inactive: [1] 6.1% | [2] -3.25% | [3] -12.6% | [4] 11.8% | [5] -1.65% | [6] -21.9%

CC1(O)CC(C(F)(F)F)(C(F)(F)F)OC1=O (stereo not given)
inactive: [1] -20.9% | [2] -42.7% | [3] -7.75% | [4] -28.9% | [5] -2.25% | [6] -13.9%

CC(I)CNC1=NCC(=O)N1 (stereo not given)
inactive: [1] -8.6% | [2] 5.9% | [3] -9.9% | [4] -21.1% | [5] 13.1% | [6] 13%

COc1ccccc1/C=N/NS(=O)(=O)c1ccc(NC(C)=O)cc1
inactive: [1] 0.85% | [2] -7.05% | [3] 14.1% | [4] -14.7% | [5] -41.3% | [6] -4.2%
